rCAG RNA binder: binders of r(CAG) RNA repeats, primary screen, biochemical, fluorescence | r(CAG) RNA repeat, TO-PRO-1 dye displacement fluorescence | inhibition, % at 3 µM | actives 1.3% (n = 370,000) | AID 651821, 2012;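 active = inhibition above the plate cutoff, the mean of all test compounds on that plate plus 3 SD, cut at about 35% in these data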;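 also: 0% = DMSO alone and 100% = 100 µM mitoxantrone as full dye displacement; higher means more dye released from RNA so lower well fluorescence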
ZTA counter: counter-screen for EBNA-1 inhibitors: inhibitors of Epstein-Barr virus ZTA; P03206; actives 0.15% (n = 320,000); inhibition, % at 11 µM; AID 2234; ZTA-DNA binding, fluorescence polarization; in the data active = inhibition above about 33%
Target sequence (P03206 whole entry, looked up): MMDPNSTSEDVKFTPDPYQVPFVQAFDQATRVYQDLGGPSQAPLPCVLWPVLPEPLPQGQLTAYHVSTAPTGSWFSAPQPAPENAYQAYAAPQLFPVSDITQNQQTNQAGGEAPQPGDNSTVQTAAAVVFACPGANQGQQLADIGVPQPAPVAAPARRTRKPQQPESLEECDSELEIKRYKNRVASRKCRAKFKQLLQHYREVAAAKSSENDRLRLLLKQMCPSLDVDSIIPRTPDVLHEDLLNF
EBNA-1 inhibitor: EBNA-1 DNA-binding inhibitors, primary screen, biochemical, fluorescence polarization; AID 1950, 2009; actives 0.34% (n = 300,000); inhibition, % at 14.8 µM; in the data active = inhibition above about 28%
PAFAH2 inh: PAFAH2 enzyme inhibitors, primary screen, biochemical, fluorescence polarization, human; Platelet-activating factor acetylhydrolase 2, cytoplasmic (Homo sapiens), Q99487; recombinant PAFAH2, FP-rhodamine activity probe; inhibition, % at 3.39 µM; actives 0.99% (n = 340,000); AID 492956, 2010;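 active = inhibition above the mean over all tested compounds plus 3 SD, cut at about 30% in these data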;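 also: inhibitors block probe labeling of enzyme so polarization drops; 0% = enzyme with DMSO and 100% = wells lacking PAFAH2 protein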
PAFAH1B3 inh: PAFAH1B3 enzyme inhibitors, primary screen, biochemical, fluorescence polarization, human; Platelet-activating factor acetylhydrolase IB subunit alpha1 (Homo sapiens), Q15102; AID 492972, 2010; inhibition, % at 3.39 µM; recombinant PAFAH1B3, FP-rhodamine probe; actives 0.28% (n = 340,000);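 active = inhibition above the screen-wide average of all tested compounds plus 3 SD, cut at about 25% in these data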;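 also: 0% = enzyme with DMSO only and 100% = wells lacking PAFAH1B3 protein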
Target sequence (Q15102 whole entry, looked up): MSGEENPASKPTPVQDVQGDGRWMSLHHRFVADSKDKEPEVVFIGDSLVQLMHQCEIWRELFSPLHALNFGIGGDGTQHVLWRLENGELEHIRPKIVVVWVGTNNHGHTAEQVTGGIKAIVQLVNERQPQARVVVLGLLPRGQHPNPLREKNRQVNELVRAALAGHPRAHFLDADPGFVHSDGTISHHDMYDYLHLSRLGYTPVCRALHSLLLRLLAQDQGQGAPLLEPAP
PAFAH1B2 inh: PAFAH1B2 enzyme inhibitors, primary screen, biochemical, fluorescence polarization, human. Platelet-activating factor acetylhydrolase IB subunit alpha2 (Homo sapiens), P68402. recombinant PAFAH1B2, FP-rhodamine activity probe. inhibition, % at 3.39 µM. actives 1.2% (n = 340,000). AID 492953, 2010;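 active = inhibition above the mean of all tested compounds plus 3 SD, cut at about 24% in these data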;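 also: 0% = enzyme with DMSO and 100% = wells lacking PAFAH1B2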
PAFAH2 confirm: PAFAH2 enzyme inhibitors, confirmation, biochemical, fluorescence polarization, human | inhibition, % at 3.39 µM | recombinant PAFAH2, FP-rhodamine activity probe | shares compounds with PAFAH2 inh | actives 65% (n = 2,300) | AID 493030, 2011;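 active = mean inhibition over three repeats above a set limit taken from the earlier primary screen, cut at about 30% in these data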;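 also: inhibitor blocks binding of rhodamine activity probe so polarization falls; 0% = enzyme with DMSO and 100% = wells lacking PAFAH2 protein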
* marks the source's active call; other numbers are inactive results. Compounds with a hit are over-represented: about 2.9% of the library has one in this group of screens.

Screening Cc1nc2ccc(C(=O)OCc3nnc(-c4ccccc4)o3)cc2nc1C returned rCAG RNA binder -8, PAFAH2 inh 35*, PAFAH1B3 inh 14, PAFAH1B2 inh 9 and PAFAH2 confirm 18.
Screening O=C(c1cc(-c2ccccc2Cl)on1)N1CCCC1 returned rCAG RNA binder -3, ZTA counter 5, EBNA-1 inhibitor -13, PAFAH2 inh 36*, PAFAH1B3 inh 5, PAFAH1B2 inh 2 and PAFAH2 confirm 35*.
`O=C1/C(=C\c2ccccn2)SC(=S)N1Nc1ncc(C(F)(F)F)cc1Cl` gave ZTA counter -8, EBNA-1 inhibitor -12, PAFAH2 inh 34*, PAFAH1B3 inh 12, PAFAH1B2 inh 10 and PAFAH2 confirm 26.
`O=C(c1ccc(Cl)c(S(=O)(=O)N2CCc3ccccc32)c1)N1CCN(c2ccccc2O)CC1` gave rCAG RNA binder 11, PAFAH2 inh 5, PAFAH1B3 inh -1 and PAFAH1B2 inh 5.
Screening CN(C)c1cccc(C(=O)OCC(=O)Nc2ccccc2Cl)c1 returned rCAG RNA binder -2, ZTA counter 3, EBNA-1 inhibitor -2, PAFAH2 inh 54*, PAFAH1B3 inh -2, PAFAH1B2 inh 1 and PAFAH2 confirm 50*.
For Cc1c(C(=O)OCC(=O)NC(=O)NC2CCCCC2)cccc1[N+](=O)[O-] the results were rCAG RNA binder 0, PAFAH2 inh 3, PAFAH1B3 inh 2 and PAFAH1B2 inh 7.
`Cc1ccc2nc(-c3ccccc3)oc(=O)c2c1` gave rCAG RNA binder 1, ZTA counter 10, EBNA-1 inhibitor 9, PAFAH2 inh 86*, PAFAH1B3 inh 4, PAFAH1B2 inh 0 and PAFAH2 confirm 69*.
COc1ccccc1CCC(=O)OCC(=O)Nc1cccc(S(=O)(=O)N2CCOCC2)c1 was read as rCAG RNA binder 1, ZTA counter -3, EBNA-1 inhibitor -3, PAFAH2 inh 73*, PAFAH1B3 inh 6, PAFAH1B2 inh -6 and PAFAH2 confirm 66*.
Cc1cc(C)nc(SCC(=O)Nc2ccc(S(=O)(=O)Nc3nccs3)cc2)n1 was read as rCAG RNA binder 12, ZTA counter 10, EBNA-1 inhibitor 7, PAFAH2 inh 4, PAFAH1B3 inh 8 and PAFAH1B2 inh 2.
Screening O=C(c1coc(=O)c(Br)c1)N1CCC(C(O)(c2ccccc2)c2ccccc2)CC1 returned rCAG RNA binder 4, ZTA counter 1, EBNA-1 inhibitor 7, PAFAH2 inh 3, PAFAH1B3 inh 6 and PAFAH1B2 inh 4.
`COc1cc2nc(-c3cccs3)oc(=O)c2cc1OC` gave rCAG RNA binder 0, ZTA counter 3, EBNA-1 inhibitor 2, PAFAH2 inh 41*, PAFAH1B3 inh 17, PAFAH1B2 inh 0 and PAFAH2 confirm 23.
For Nc1ccc(C(=O)OCc2nc3cc4ccccc4cc3[nH]2)cc1 the results were rCAG RNA binder 5, ZTA counter 0, EBNA-1 inhibitor -10, PAFAH2 inh 85*, PAFAH1B3 inh 7, PAFAH1B2 inh 2 and PAFAH2 confirm 83*.
For NC(=O)Cc1nc(-c2ccc(Br)cc2)cs1 the results were rCAG RNA binder -2, ZTA counter 1, EBNA-1 inhibitor -1, PAFAH2 inh 5, PAFAH1B3 inh 7 and PAFAH1B2 inh -1.
For CC1CCN(C(=O)COC(=O)c2ccc3c(c2)OCCO3)CC1 the results were rCAG RNA binder 1, PAFAH2 inh 46*, PAFAH1B3 inh 10, PAFAH1B2 inh 4 and PAFAH2 confirm 30*.
For Cc1ccc(-c2nnc(SCC(=O)NNC(=S)Nc3ccccc3)n2C2CCCCC2)cc1 the results were rCAG RNA binder 31.
Screening O=C(O)C(Cc1ccnc2ccccc12)=NO returned rCAG RNA binder 3, PAFAH2 inh -1, PAFAH1B3 inh 5 and PAFAH1B2 inh -2.
O=C(Nc1scc(-c2ccccc2)c1C(=O)O)c1ccccc1Cl was read as rCAG RNA binder 19, ZTA counter 11, EBNA-1 inhibitor 1, PAFAH2 inh 4, PAFAH1B3 inh 1 and PAFAH1B2 inh 1.
Screening CC(=O)c1c(C(C)=O)c(C)n(-c2ccc(C(=O)O)cc2)c1C returned rCAG RNA binder 0, ZTA counter 1, EBNA-1 inhibitor 0, PAFAH2 inh -5, PAFAH1B3 inh 5 and PAFAH1B2 inh 2.
CC1CC1C(=O)OCC(=O)NCc1ccccc1 (stereo not drawn) was read as rCAG RNA binder 4, PAFAH2 inh 36*, PAFAH1B3 inh 1, PAFAH1B2 inh 0 and PAFAH2 confirm 25.
Cc1cc(C(=O)c2ccccc2)cc(C)c1O was read as rCAG RNA binder 1, PAFAH2 inh -11, PAFAH1B3 inh 2 and PAFAH1B2 inh 2.
For CN(CCCOC(=O)c1cccs1)C1CN(Cc2cn(Cc3ccccc3Cl)nn2)S(=O)(=O)C1 (stereo not drawn) the results were rCAG RNA binder 3.
For COC(=O)[C@]12C[C@H](CC(=O)NCCCN3CCCC3=O)C(=O)N(CCc3ccc(OC)c(OC)c3)C1=C[C@H](C(C)C)O[C@@H]2C1CC1 the results were rCAG RNA binder 1.
For O=C(COC(=O)COc1ccccc1)Nc1cccc([N+](=O)[O-])c1 the results were rCAG RNA binder 3, ZTA counter 13, EBNA-1 inhibitor 10, PAFAH2 inh 1, PAFAH1B3 inh 1 and PAFAH1B2 inh -3.
Cc1noc(NC(=O)c2ccccc2C(F)(F)F)c1C#N was read as rCAG RNA binder 3, ZTA counter 12, EBNA-1 inhibitor 3, PAFAH2 inh 38*, PAFAH1B3 inh 8, PAFAH1B2 inh 1 and PAFAH2 confirm 1.
COc1cc2nc(COc3ccccc3[N+](=O)[O-])oc(=O)c2cc1OC was read as rCAG RNA binder 3, ZTA counter -15, EBNA-1 inhibitor -7, PAFAH2 inh 50*, PAFAH1B3 inh 6, PAFAH1B2 inh 1 and PAFAH2 confirm 69*.
For N#Cc1cccc(NC(=O)CSc2n[nH]c(=O)[nH]c2=O)c1 the results were rCAG RNA binder 2, ZTA counter -11, EBNA-1 inhibitor 3, PAFAH2 inh 1, PAFAH1B3 inh -3 and PAFAH1B2 inh 6.
For O=C(COC(=O)c1cc(Br)ccc1O)Nc1ccc2c(c1)OCO2 the results were rCAG RNA binder 9, ZTA counter 2, PAFAH2 inh 37*, PAFAH1B3 inh -1, PAFAH1B2 inh 2 and PAFAH2 confirm 18.
COc1ccc(C(=O)CSc2nc(C)cc(=O)[nH]2)cc1C was read as rCAG RNA binder 1, ZTA counter -15, EBNA-1 inhibitor 11, PAFAH2 inh 1, PAFAH1B3 inh 10 and PAFAH1B2 inh 0.
O=C(NCc1cccnc1)C1CCC(CNS(=O)(=O)c2cccc3nsnc23)CC1 (stereo not drawn) was read as rCAG RNA binder -2, ZTA counter 10, EBNA-1 inhibitor 7, PAFAH2 inh 0, PAFAH1B3 inh 3 and PAFAH1B2 inh 8.
